This is an account of results in PubChem BioAssay (Tox21).

Unmarked numbers belong to inactive results. Inconclusive results are not listed. The source made the active and inactive calls. Unless noted, calls come from the whole dose curve.

Test [1] concerns the target Thyrotropin receptor (Homo sapiens) (UniProt P16473). As to the kind of experiment: qHTS assay to identify small molecule agonists of the thyroid stimulating hormone receptor (TSHR) signaling pathway (AID 1224843). Note: nearly all actives have a fitted effect of over 45% in size. The procedure, abridged: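 Cell line HEK293 with TSHR; density 800/well. Exposure 30 min RT. Readout HTRF cAMP (cAMP-d2/anti-cAMP-cryptate), 1 h RT before reading.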
On the technique in general: qHTS replaces the single test concentration by a dilution series.

Test [2] is described as follows: qHTS assay to identify small molecule agonists of the hypoxia (HIF-1) signaling pathway - cell viability counter screen (AID 1224844). Note: nearly all actives have a fitted effect of over 50% in size. The method in brief:
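Multiplexed with the HRE beta-lactamase assay, this viability read used CellTiter-Glo luminescence (30 min, RT) on HRE-bla ME-180 cells treated 17 hrs with compounds in 0.5% dialyzed FBS medium.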

Test [3] can be described thus: qHTS assay to identify small molecule agonists of H2AX (AID 1224845; active = well fitted activation curve with a large enough effect in the signal ratio in the repeat runs, not every such curve was filed as active; the % refers to the signal ratio; note: potency is the fitted concentration of half-maximal effect). The method in brief:
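Wild-type CHO-K1 cells plated overnight, then exposed 3 hr at 37C to compounds at 15 concentrations (0.76% DMSO). Lysed, then HTRF anti-pH2AX(S139)-cryptate/anti-H2AX-d2 detection after 24 hr at room temperature; emissions 665 and 620 nm.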

Test [4] is described as follows: qHTS assay to identify small molecule agonists of H2AX - cell viability counter screen (AID 1224847). Note: top concentration of the series differs between compounds; nearly all actives have a fitted effect of over 30% in size. The method in brief: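 Counter-screen for viability: CellTiter-Glo ATP luminescence read after 3 h compound treatment (15-point titration, 0.76% DMSO final) of CHO-K1 cells at 37C, with 30 min room-temperature reagent incubation.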
Test [5] is described as follows: qHTS assay to identify small molecule antagonists of the estrogen related receptor (ERR) signaling pathway from Tox21 library (AID 1224848; active = well fitted curve in the direction sought with a large enough effect in the repeat runs; an effect the other way counts as inactive or inconclusive; note: nearly all actives have a fitted effect of over 50% in size). The method in brief: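 Screening used an ERR reporter line supplied by NTP, exposed for 18 h at 37 C to library compounds delivered in DMSO. Signal was luciferase luminescence developed with ONE-Glo at room temperature for 30 min.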

Test [6] in a line: qHTS assay to identify small molecule agonists of the estrogen related receptor (ERR) signaling pathway from Tox21 library (AID 1224849). Note: nearly all actives have a fitted effect of over 15% in size. The settings on record: ERR reporter cell line, ONE-Glo luciferase, 18 h; at 92.4 µM (top of the series) unless noted. The procedure, abridged: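 Six hours post-seeding at 37 C/5% CO2, ERR cells receive DMSO-solubilised compounds; after 18 h at 37 C, ONE-Glo reagent is applied and luminescence recorded.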

Test [7] is described as follows: qHTS RealTime-Glo MT Cell Viability Assay in HepG2 cells - 24 hour (AID 1224867; active = well fitted curve in the direction sought with a large enough effect in the repeat runs; an effect the other way counts as inactive or inconclusive; note: nearly all actives have a fitted effect of over 50% in size). The procedure, abridged: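 Tox21 10K library screened in qHTS format on HepG2 cells carrying RealTime-Glo reagents. Compounds were added after a 5 h preincubation, and the luminescent signal from continuous culture was measured repeatedly during 40 h treatment.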
Test [8] is described as follows: A CellTox Green Cytotoxicity Assay to monitor cytotoxicity in HEK293 cells - 0 hour (AID 1224869; active = well fitted curve in the direction sought with a large enough effect in the repeat runs; an effect the other way counts as inactive or inconclusive; note: nearly all actives have a fitted effect of over 50% in size). The procedure, abridged: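 Seeding of HEK293 cells together with cytotoxicity dye preceded a 5 h incubation at 37 C/5% CO2. Test compounds in DMSO were then added and fluorescence monitored across 40 h.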
Test [9] in a line: qHTS assay to identify small molecule agonists of the hypoxia (HIF-1) signaling pathway (AID 1224846; active = well fitted activation curve with a large enough effect in the signal ratio in the repeat runs, not every such curve was filed as active; the % refers to the signal ratio). The procedure, abridged: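 Hypoxia-pathway activation was scored as increased beta-lactamase from an HRE-controlled reporter in ME-180 cells; plated at 2,000 cells per well with 0.5% dialyzed FBS, they were exposed 17 hrs to compounds and then given CCF4-AM.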
Test [10] in a line: qHTS RealTime-Glo MT Cell Viability Assay in HEK293 cells - 32 hour (AID 1224868; active = well fitted curve in the direction sought with a large enough effect in the repeat runs; an effect the other way counts as inactive or inconclusive). The procedure, abridged: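 Luminescence generated by NanoLuc from substrate produced by living HEK293 cells served as the viability signal. Each value reflects the reading at its stated time point during continuous 40 h compound exposure at 37 C.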
% is set by controls: 0 for no effect and ±100 for the full control effect.

Thyrotropin receptor (Homo sapiens), sequence (P16473 whole entry, looked up): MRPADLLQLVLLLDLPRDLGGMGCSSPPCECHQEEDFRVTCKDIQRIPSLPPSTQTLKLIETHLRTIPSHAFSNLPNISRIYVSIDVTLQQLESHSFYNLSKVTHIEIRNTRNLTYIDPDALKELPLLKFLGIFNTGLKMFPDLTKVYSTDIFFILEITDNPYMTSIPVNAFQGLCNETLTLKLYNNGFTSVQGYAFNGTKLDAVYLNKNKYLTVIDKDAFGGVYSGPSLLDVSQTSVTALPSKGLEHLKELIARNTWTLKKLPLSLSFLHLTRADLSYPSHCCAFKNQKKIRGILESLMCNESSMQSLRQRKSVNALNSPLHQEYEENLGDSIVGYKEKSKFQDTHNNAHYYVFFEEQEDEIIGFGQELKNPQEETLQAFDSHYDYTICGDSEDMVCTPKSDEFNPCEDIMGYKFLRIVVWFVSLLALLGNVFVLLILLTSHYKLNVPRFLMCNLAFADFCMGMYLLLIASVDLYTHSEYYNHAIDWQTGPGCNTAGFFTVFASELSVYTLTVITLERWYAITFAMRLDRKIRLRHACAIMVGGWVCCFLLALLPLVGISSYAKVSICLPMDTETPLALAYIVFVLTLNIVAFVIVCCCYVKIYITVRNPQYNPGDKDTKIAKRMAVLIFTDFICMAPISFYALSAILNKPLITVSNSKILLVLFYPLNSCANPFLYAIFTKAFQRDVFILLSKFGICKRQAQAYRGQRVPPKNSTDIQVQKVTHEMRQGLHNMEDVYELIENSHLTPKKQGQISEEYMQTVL

For `COc1ccc(/C(C)=C/C(=O)O)c(OC)c1`, the Potency result in test [1], in [2], in test [3], in [4], in test [5] and in test [8] was “inactive” each time. Besides, the activity change, positive = activation in test [6] was 8.11% [at 42.5 µM]. For the same compound, the result in [7] was inactive.
As to `CCCN(C1CCN(C(=O)C2CCNCC2)CC1)[C@@H]1CCc2ccc(OC)cc2C1`, the Potency entry in [1], in [2], in test [3], in [4], in test [5] and in test [8] was “inactive” in each case. Moreover, the activity change, positive = activation in test [6] is -8.07%. Besides, the compound was called inactive in test [7].
Turning to `O=C1OC(=O)C2CC=CCC12` (stereo not drawn), the Potency entry in test [1], in test [2], in [3], in test [4] and in test [8] was “inactive” in each case. Further, the call in [9] was inactive.
In the case of `CCCCOC(=O)CC#N`, the Potency entry in test [1], in test [2], in test [3], in [10] and in [8] was “inactive” in each case. Also, the compound was called inactive in test [9] and in test [7].
With `C=Cc1ccc(C=C)cc1`, the Potency result in test [1], in test [2], in test [3], in [4], in test [5] and in test [10] was “inactive” in each case. Moreover, in [8], the Potency entry was “inactive”. The activity change, positive = activation in test [6] is 3.76%. For the same compound, in test [7], the result was inactive.
Turning to `CCOC(OCC)OCC`, the Potency result in [1], in test [2], in test [3], in test [10] and in [8] was “inactive” each time. The compound was called inactive in test [9] and in test [7].
Take `CC(C)NC(=O)c1ccccc1N`: the Potency result in test [1], in [2], in [3], in [4] and in test [8] was “inactive” in each case. The result in test [9] and in [7] was inactive.
For `Cc1cccc(C)c1NC(=O)CN1CCCC1`, the Potency entry in [1], in [2], in test [3], in [10] and in [8] was “inactive” in each case. Besides, the result in test [9] was inactive.
As to `C[C@H]1C[C@H]2[C@@H]3CCC4=CC(=O)C=C[C@]4(C)[C@@]3(F)[C@@H](O)C[C@]2(C)[C@@]1(O)C(=O)COP(=O)(O)O`, the Potency entry in [1], in [2], in [3], in test [4] and in test [8] was “inactive” in each case. Also, the call in test [9] and in test [7] was inactive.
For `O=C(OC1C[C@H]2CC[C@@H](C1)[N+]21CCCC1)C(O)(c1ccccc1)c1ccccc1` (stereo partly drawn), the Potency result in test [1], in test [2], in test [3] and in test [4] was “inactive” in each case. Moreover, the compound was called inactive in test [7].
As for `Cc1ccc2ccccc2c1[N+](=O)[O-]`, the Potency result in test [1], in test [2], in test [3], in [4] and in [8] was “inactive” each time. Further, the call in [9] and in [7] was inactive.
With `C=C[Si](OCC)(OCC)OCC`, the Potency result in [1], in test [2], in [3] and in [10] was “inactive” in each case. In addition, the compound was called inactive in test [9] and in test [7].
As for `CCC1=C(C)CN(C(=O)NCCc2ccc(S(=O)(=O)NC(=O)NC3CCC(C)CC3)cc2)C1=O` (stereo not drawn), the Potency entry in test [1], in test [2], in test [3], in test [4], in test [5] and in [8] was “inactive” in each case. For the same compound, the activity change, positive = activation in [6] was -15.8% [at 42.5 µM].
For the compound `C=CC(O)CCCCC` (stereo not drawn), the Potency entry in test [1], in test [2], in test [3], in test [4], in test [10] and in [8] was “inactive” each time. The activity change, positive = activation in test [6] was 1.36%. Also, the compound was called inactive in test [7].
As for `CCn1nc(Cc2ccccc2)cc1C1CCN(C[C@H]2C[C@H](N(C)[C@@H](C(=O)O)C(C)C)C[C@@H]2c2cccc(F)c2)CC1`, the Potency result in [1], in test [2], in [3], in [4] and in [8] was “inactive” throughout. Further, the activity change, positive = activation in test [6] was -18.7%. Moreover, the compound was classed as inactive in test [7].
Take `O=Cc1ccc([N+](=O)[O-])cc1`: the Potency result in [1], in test [2], in test [3], in test [4], in test [5] and in test [10] was “inactive” in each case. Also, in test [8], the Potency result is “inactive”. Also, the activity change, positive = activation in test [6] was 51.8% (active). Besides, in [7], the compound was called inactive.
On to `CC(C)(C)NCC(O)COc1ccc(NC(=O)NC2CCCCC2)cc1` (stereo not drawn), for which the Potency result in test [1], in test [2], in [3], in test [4] and in test [8] was “inactive” throughout. For the same compound, in test [9], the result was inactive.
For the compound `Clc1nc2ccccc2nc1Cl`, the Potency result in test [1], in test [2], in test [3] and in test [8] was “inactive” in each case. Besides, the compound was called inactive in [9].
Take `C=CC(=O)OCCCCCCCCCC`: the Potency entry in [1], in test [2], in test [3], in [5], in [10] and in test [8] was “inactive” throughout. For the same compound, the result in test [9] and in test [7] was inactive. For the same compound, the activity change, positive = activation in test [6] was 2.6%.
With `CC(=O)c1ccc(Cl)c(Cl)c1Cl`, the Potency entry in [1], in [2], in test [3], in test [10] and in [8] was “inactive” in each case. The outcome in [9] and in test [7] was inactive.
On to `CC(C)C/C=C(\C=O)c1ccccc1`, for which the Potency entry in test [1], in test [2], in test [3], in test [4], in [10] and in test [8] was “inactive” in each case. Also, the activity change, positive = activation in test [6] is -20.3%. The compound was classed as inactive in test [7].
On to `Cc1ccccc1CCO`, for which the Potency entry in test [1], in test [2], in test [3], in test [5], in test [10] and in test [8] was “inactive” in each case. The outcome in test [9] and in [7] was inactive. Besides, the activity change, positive = activation in test [6] was -1.5%.
In the case of `CCCCCCCCCCCCCCCCN`, the Potency entry in test [1], in [2], in [3] and in test [10] was “inactive” throughout. Moreover, the call in test [9] and in test [7] was inactive.
In the case of `Cc1ccc(NC=O)c(C)c1`, the Potency entry in test [1], in test [2], in test [3] and in test [10] was “inactive” in each case. The compound was called inactive in test [9] and in [7].
With `Nc1ncnc2c1ncn2[C@@H]1O[C@H](CO)[C@@H](O)[C@H]1O`, the Potency result in test [1], in [2], in test [4] and in [10] was “inactive” each time. In test [3], the Potency is 31 µM (active). Besides, the call in test [7] was inactive.
Regarding `CCN(CCCCOC(=O)c1ccc(OC)c(OC)c1)C(C)Cc1ccc(OC)cc1` (stereo not drawn), the Potency entry in test [1], in test [2], in test [3], in test [4] and in test [8] was “inactive” throughout. For the same compound, in [6], the activity change, positive = activation was -16.6% [at 42.5 µM]. The compound was called inactive in [7].
For the compound `CCCCCC1CCC(=O)O1` (stereo not drawn), the Potency result in test [1], in test [2], in test [4], in [5], in test [10] and in test [8] was “inactive” in each case. The compound was called inactive in test [9] and in test [7]. For the same compound, in [6], the activity change, positive = activation was 4.33%.
Take `O=C(c1ccco1)N1CCNCC1`: the Potency entry in test [1], in test [2], in test [3], in test [5] and in [10] was “inactive” each time. Besides, the activity change, positive = activation in [6] was 3.89% [at 42.5 µM]. In addition, in test [7], the compound was classed as inactive.
Consider `COc1ccc(C(=O)c2ccc(C)cc2)c(O)c1`, for which the Potency entry in [1], in test [2], in test [3], in test [5] and in [8] was “inactive” throughout. For the same compound, the activity change, positive = activation in test [6] is 16.4% (active).
Turning to `N#CCCCC(C#N)CCC#N` (stereo not drawn), the Potency entry in test [1], in [2], in test [4], in [5] and in test [8] was “inactive” each time. For the same compound, the call in test [9] and in [7] was inactive. The activity change, positive = activation in test [6] was 0.869%.
